Experimental data taken from PubChem BioAssay (NCATS).
“And” between values parts separate entries of the source, which are not always exact repeats. Equal entries are not always repeated. Results filed as inconclusive are left out. Entries that show only a call come without a potency. A number with no mark means an inactive call. The source made the active and inactive calls. Unless noted, the call rests on the fitted dose curve; in most records, active means well fitted curve in the direction sought with a large enough effect; inconclusive means small, poorly fitted or top-dose-only effect, or another doubt; inactive means no such curve, though single readings can be large; an effect the other way counts as inactive or inconclusive.

How the values were obtained:
[1] = target: Cellular tumor antigen p53 (Homo sapiens) (UniProt P04637); test: Primary qHTS for small molecule compounds that upregulate eGFP-tagged delta133p53alpha (in N-terminal) cells. (AID 2060322); settings: NCI-H358 eGFP-delta133p53alpha fluorescence, 24 h; activation: stronger effect = higher value; further: nearly all actives have a fitted effect of over 75% in size; further: potency means the concentration at half of the fitted maximal effect; on activation: series mostly up to about 56 µM
Method in brief: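 NCI-H358 cells pre-induced 24 h with 10 ng/ml doxycycline to express N-terminal eGFP-delta133p53alpha, then dosed 24 h at 37C without doxycycline; fixed, Hoechst-stained, GFP intensity by laser scanning cytometry, normalized to DMSO (0%) and 57.5 uM 5-azacytidine (100%).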

[2] = target: Aldehyde dehydrogenase, mitochondrial (Homo sapiens) (UniProt P05091); test: qHTS for Inhibitors of the Aldehyde Dehydrogenase Family (ALDH2) Confirmatory screens (AID 2061303; active means well fitted inhibition curve with a large enough effect; title and protocol of this record describe different tests; further: nearly all actives have a fitted effect of over 45% in size)
[3] = target: Retinal dehydrogenase 2 (Homo sapiens) (UniProt O94788); test: qHTS for Inhibitors of the Aldehyde Dehydrogenase Family (ALDH1A2) Confirmation screens (AID 2061314); further: potency means the concentration at half of the fitted maximal effect; nearly all actives have a fitted effect of over 65% in size
[4] = target: Retinaldehyde dehydrogenase 3 (Homo sapiens) (UniProt P47895); test: qHTS for Inhibitors of the Aldehyde Dehydrogenase Family (ALDH1A3) Primary screen (AID 2061315)
[5] = target: Aldehyde dehydrogenase 1A1 (Homo sapiens) (UniProt P00352); test: qHTS for Inhibitors of the Aldehyde Dehydrogenase Family (ALDH1A1) Confirmatory screens (AID 2061316); further: nearly all actives have a fitted effect of over 65% in size
[6] = qHTS for Inhibitors of the Aldehyde Dehydrogenase Family (ALDH1A2, ALDH1A3, ALDH2, ALDH3A1) (AID 2061307); further: nearly all actives have a fitted effect of over 50% in size
[7] = target: Aldehyde dehydrogenase, mitochondrial (Homo sapiens) (UniProt P05091); test: qHTS for Inhibitors of the Aldehyde Dehydrogenase Family (ALDH2) Primary screen (AID 2061308); further: nearly all actives have a fitted effect of over 55% in size; further: potency means the concentration at half of the fitted maximal effect
[8] = target: Retinaldehyde dehydrogenase 3 (Homo sapiens) (UniProt P47895); test: qHTS for Inhibitors of the Aldehyde Dehydrogenase Family (ALDH1A3) Confirmatory screens (AID 2061311); further: nearly all actives have a fitted effect of over 60% in size
[9] = BET inhibitor-based combinations targeting novel dependencies in MECOM-rearranged (r) AML: SET-2 cell line (AID 2202231); settings: SET-2 AML cells viability, CellTiter-Glo luminescence, 48 h; viability: stronger effect = lower value, series mostly up to about 46 µM; further: nearly all actives have a fitted effect of over 35% in size
Method in brief: (§1)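 500 cells/well; 11-pt dose curve; 48 h, standard incubator; CellTiter-Glo luminescence after 15 min RT; DMSO/empty-well normalization; AUC plus Z-AUC (mean-centered within each line).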

[10] = BET inhibitor-based combinations targeting novel dependencies in MECOM-rearranged (r) AML: OCI-AML3 cell line (AID 2202232); settings: Potency: OCI-AML3 viability; further: series mostly up to about 46 µM; nearly all actives have a fitted effect of over 35% in size
Method in brief: as §1

[11] = BET inhibitor-based combinations targeting novel dependencies in MECOM-rearranged (r) AML: MV-4-11 cell line (AID 2202233); further: nearly all actives have a fitted effect of over 45% in size
Method in brief: (§2)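 Cells were plated at 500 per well and exposed to each drug across an 11-point dose range for 48 hr at standard incubator conditions. Viability was read by CellTiter-Glo luminescence, and activity was expressed as AUC and per-cell-line Z-transformed AUC.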

[12] = BET inhibitor-based combinations targeting novel dependencies in MECOM-rearranged (r) AML: HNT-34 cell line (AID 2202234); further: nearly all actives have a fitted effect of over 35% in size; further: potency means the concentration at half of the fitted maximal effect
Method in brief: as §2

[13] = BET inhibitor-based combinations targeting novel dependencies in MECOM-rearranged (r) AML: AML-191 cell line (AID 2202236; further: nearly all actives have a fitted effect of over 35% in size; further: potency means the concentration at half of the fitted maximal effect)
Method in brief: as §1

[14] = BET inhibitor-based combinations targeting novel dependencies in MECOM-rearranged (r) AML: AML-194 cell line (AID 2202237; further: nearly all actives have a fitted effect of over 40% in size)
Method in brief: as §1

[15] = target: Retinaldehyde dehydrogenase 3 (Homo sapiens) (UniProt P47895); test: qHTS for Inhibitors of the Aldehyde Dehydrogenase Family (ALDH1A3) Validation screen (AID 2061312); further: nearly all actives have a fitted effect of over 45% in size
[16] = BET inhibitor-based combinations targeting novel dependencies in MECOM-rearranged (r) AML: UCSD-AML1 cell line (AID 2202235); further: potency means the concentration at half of the fitted maximal effect; nearly all actives have a fitted effect of over 40% in size
Method in brief: as §2

Cellular tumor antigen p53 (Homo sapiens), sequence (P04637 whole entry, looked up): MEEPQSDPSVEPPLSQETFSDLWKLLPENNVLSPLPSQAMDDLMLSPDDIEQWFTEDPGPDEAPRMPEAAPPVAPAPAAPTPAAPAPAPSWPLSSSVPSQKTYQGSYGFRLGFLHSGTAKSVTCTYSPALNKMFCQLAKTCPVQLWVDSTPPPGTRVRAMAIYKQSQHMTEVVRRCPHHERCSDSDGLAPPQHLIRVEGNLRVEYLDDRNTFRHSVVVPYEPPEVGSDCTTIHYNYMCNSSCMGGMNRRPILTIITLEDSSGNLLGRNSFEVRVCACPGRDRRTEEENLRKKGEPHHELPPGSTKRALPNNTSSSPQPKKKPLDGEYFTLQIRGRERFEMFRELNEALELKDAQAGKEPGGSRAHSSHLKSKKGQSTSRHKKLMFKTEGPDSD

SMILES: COc1ccc(-c2c(-c3cc(C(=O)O)ccn3)ncn2C)cc1
- activation [1]: -2.33%
- Potency [2]: inactive
- Potency [3]: 28.3 µM (active)
- Potency [4]: inactive
- Potency [5]: inactive

SMILES: O=C(Nc1ccc(S(=O)(=O)C(F)(F)F)cc1)C1=CCN(c2ncccc2C(F)(F)F)CC1
- activation [1]: -1.91%
- Potency [6]: inactive
- Potency [7]: 25.1 µM (active)
- Potency [4]: inactive

SMILES: Clc1ccc2ncc(-c3cccc(NC4CNC4)n3)n2c1
- activation [1]: 11%
- Potency [6]: inactive
- Potency [7]: inactive
- Potency [8]: inactive
- Potency [4]: inactive
- viability [9]: 115%
- Potency [10]: inactive
- Potency [11]: inactive
- Potency [12]: inactive
- Potency [13]: inactive
- Potency [14]: inactive

SMILES: Cc1cc(N2CCOCC2)cc2[nH]c(-c3c(NC[C@@H](O)c4cccc(Cl)c4)cc[nH]c3=O)nc12
- Potency [1]: 21.7 µM (active) and 23.9 µM (active)
- Potency [6]: inactive
- Potency [7]: inactive
- Potency [15]: inactive
- Potency [4]: inactive
- Potency [12]: 7.42 µM (active)
- Potency [16]: 0.296 µM (active)
- Potency [13]: 0.59 µM (active)

SMILES: Cc1onc(-c2ccccc2)c1C(=O)N[C@@H]1C(=O)N2[C@@H]1SC(C)(C)[C@@H]2C(=O)O
- activation [1]: -0.333% and 17%
- Potency [6]: inactive
- Potency [7]: inactive
- Potency [4]: inactive

SMILES: CC1(C)CC[C@]2(C(=O)O[C@@H]3O[C@H](CO)[C@@H](O)[C@H](O)[C@H]3O)CC[C@]3(C)C(=CCC4[C@@]5(C)C[C@@H](O)[C@H](O)C(C)(C)C5[C@H](O)C[C@]43C)[C@@H]2[C@@H]1O (stereo partly drawn)
- activation [1]: -11.5%
- Potency [7]: inactive

SMILES: Cc1c(Cc2ccc3ccccc3n2)c2cc(F)ccc2n1CC(=O)O
- activation [1]: -10%
- Potency [6]: 3.18 µM (active)
- Potency [7]: inactive
- Potency [4]: inactive
